Screens (PubChem BioAssay)
Most compounds without a hit are left out; they make up all but 2.3% or so of the library.
M1 PAM parental = M1 PAM counterscreen hit in parental CHO-K1 cells | ATP EC20, Fluo-8 calcium fluorescence; 0% at ATP EC20, 100% at ATP max | activation, % at 3 µM | 360,000 tested, 0.02% active;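 active means activation above the run cutoff, the mean activation of all test compounds plus 3 SD, cut at about 40% in these data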;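 further: peak over basal fluorescence ratio in a 140 s read after ATP addition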
M1 ag = human M1 muscarinic receptor agonism. AID 588814. activation, % at 3 µM. 360,000 tested, 0.33% active. CHO-K1 hM1, Fluo-8 calcium fluorescence, agonist mode; 0% DMSO, 100% acetylcholine EC100. P11229;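 active means activation above the run's mean compound activation plus 3 SD, cut at about 16% in these data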;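 further: peak over basal fluorescence ratio within a 140 s kinetic read after compound addition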
Target sequence (P11229 whole entry, looked up): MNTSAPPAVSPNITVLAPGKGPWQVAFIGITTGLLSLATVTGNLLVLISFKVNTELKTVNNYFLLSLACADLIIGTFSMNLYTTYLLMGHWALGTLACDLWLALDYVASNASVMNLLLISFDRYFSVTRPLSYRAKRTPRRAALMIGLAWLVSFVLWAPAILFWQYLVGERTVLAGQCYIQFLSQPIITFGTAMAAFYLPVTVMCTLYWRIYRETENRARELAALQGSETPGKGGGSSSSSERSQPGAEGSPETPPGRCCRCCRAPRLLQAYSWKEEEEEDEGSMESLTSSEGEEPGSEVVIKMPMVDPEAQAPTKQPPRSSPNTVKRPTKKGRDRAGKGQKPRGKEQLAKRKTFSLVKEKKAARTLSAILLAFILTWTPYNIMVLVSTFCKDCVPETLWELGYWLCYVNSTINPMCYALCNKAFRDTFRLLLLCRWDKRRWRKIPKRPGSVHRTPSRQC
M1 PAM = positive allosteric modulators of human M1 muscarinic receptor. AID 588819. 360,000 tested, 0.088% active. activation, % at 3 µM. CHO-K1 hM1, Fluo-8 calcium fluorescence, ACh EC20; 0% = ACh EC20, 100% = maximal ACh; in the data active means activation above about 19%, passing the limit was not always enough
CHO-K1 Ca antag = counter-screen for M1 antagonists: effect in parental CHO-K1 cells; ATP-induced calcium, Fluo-8 fluorescence; inhibition, % at 3 µM; 360,000 tested, 0.6% active; AID 602250;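 active means inhibition above a per-plate cutoff, the plate's mean sample inhibition plus 3 SD, cut at about 24% in these data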
CHO-K1 Ca ag = M1 agonist counterscreen hit in parental CHO-K1 cells | Fluo-8 calcium fluorescence; scaled to maximal ATP response, vehicle zero | activation, % at 3 µM | 360,000 tested, 0.48% active | AID 602248; in the data active means activation above about 15%;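 further: untransfected CHO-K1 host cells lacking M1 receptor as counterscreen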
M1 antag = blocks human M1 muscarinic receptor. CHO-K1 hM1, Fluo-8 calcium fluorescence, ACh EC80 antagonist. inhibition, % at 3 µM. 360,000 tested, 1.3% active;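 active means percent inhibition above its own plate's cutoff, namely the mean of that plate's compound wells plus 3 SD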;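 further: peak over basal fluorescence ratio during 140 s after agonist addition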
A number is an active result; 0 = inactive; - = no result given.

SMILES	M1 PAM parental	M1 ag	M1 PAM	CHO-K1 Ca antag	CHO-K1 Ca ag	M1 antag
CC[N+]1(C)CCC(=C2c3ccccc3CC(=O)c3sccc32)CC1 (stereo unspecified)	0	0	0	0	0	98.3
CCc1ccc(C2NC(=S)NC3=C2C(=O)CC(C)(C)C3)cc1 (stereo unspecified)	0	0	0	0	0	0
Nc1ncnn1Cc1ccccc1	0	0	0	0	0	0
CCCCC[C@H](C)N1C[C@@H](COCc2ccccc2)Oc2cc(N3CCC[C@H]3C(N)=O)ccc2S1(=O)=O	0	-	-	0	0	-
COc1ccc(C(=O)c2ccccc2O)c(O)c1	0	0	0	24.3	0	0
FC(F)Sc1ccc(NC(=S)N2CCN(c3ccccn3)CC2)cc1	0	0	0	0	0	22
CCN(CC(=O)NCc1cccs1)C(=O)/C=C/c1cc(OC)ccc1OC	0	0	0	24	0	0
COC(=O)[C@]12CCCCC=C1N(CCC1=CCCCC1)C(=O)[C@H](CC(=O)N1CCCCC1)C2	0	-	-	0	0	-
CC(C(=O)Nc1nc(-c2ccc(F)c(F)c2)cs1)N1C(=O)C2CC=CCC2C1=O (stereo unspecified)	0	0	0	0	0	30.7
CC(C)(C)NS(=O)(=O)c1ccc2nc(NC(=O)c3ccc(N4C(=O)CCC4=O)cc3)sc2c1	0	0	0	0	15	0
COc1ccccc1NC(=O)CN(c1ccccc1C)S(C)(=O)=O	0	0	0	0	0	0
CCc1ccc(OCC(=O)Nc2ccncc2)cc1	0	0	0	0	16.8	0
CN(C)C1=NC[C@H](Cc2ccccc2)N1CCCC1CCCC1	0	0	0	0	0	0
CC(=O)Nc1cccc(C(=O)OCC(=O)N2CCC(c3ccccc3)=N2)c1	0	0	0	0	0	0
Cc1ccccc1C(=O)NC1CC2CCCC(C1)N2Cc1ccc(Cl)cc1 (stereo unspecified)	0	0	0	0	0	54
CN(C)c1cc[n+](CC(=O)Nc2ccc(OC(F)F)cc2)cc1	0	0	0	0	0	0
Cc1c(C(=O)NCc2ccc(C(F)(F)F)cc2)sc(=O)n1Cc1cccc(F)c1	0	37	0	0	23	39
CN(C)c1ccc(C=Cc2nccc3ccccc23)cc1	0	27	0	25	20	41
COC(=O)c1ccc2nc(-c3ccc(Cl)cc3)c(Cc3ccsc3)n2c1	0	-	-	0	0	-
COc1ccc(/C=N/n2nnnc2N)c(OC)c1	0	0	0	0	0	38
C#Cc1ccc([C@@H]2C=C(C(=O)Nc3ccccc3)O[C@H](OCC)[C@H]2CCCO)cc1	0	0	0	0	0	0
C=CCn1c(C)c(C(C)=O)c(N2CCN(C(c3ccccc3)c3ccccc3)CC2)nc1=S	0	0	0	0	0	35
CCOC(=O)c1c(C2CC2)csc1NC(=O)COC(=O)CCS(=O)(=O)c1ccc(C)cc1	0	0	0	0	0	0
O=C(C[n+]1cc(-c2ccccc2)n2c1CCC2)N1c2ccccc2Sc2ccccc21	0	0	0	0	0	98.7
CCCCc1c(-c2ccccc2F)ncn1CCc1ccccc1OC	0	-	-	0	0	-
SMILES	M1 PAM parental	M1 ag	M1 PAM	CHO-K1 Ca antag	CHO-K1 Ca ag	M1 antag
Cc1cc(C)c2c(CN3CCCC3)cc(=O)oc2c1	0	0	0	29.8	0	0
O=C(CNc1n[nH]c(=O)[nH]c1=O)N/N=C/C=C/c1ccccc1	0	0	0	0	0	0
Cc1ccccc1N(CC(=O)N1CCN(Cc2ccccc2)CC1)S(C)(=O)=O	0	0	0	0	0	0
O=C(NC1CC2CCCC(C1)N2Cc1ccccc1)C1CCCCC1 (stereo unspecified)	0	0	0	0	0	38.1
Cc1cccc(CN2C(=O)N/C(=C/c3ccc(C)s3)C2=O)c1	0	0	0	0	0	0
COc1ccccc1C(=O)Nc1ccnn1C1CCN(CCCC2CCCC2)CC1	0	0	0	0	0	0
NC(Cc1ccc(Cl)cc1)c1csc(Nc2cc(NCCCO)ncn2)n1 (stereo unspecified)	0	0	0	0	0	0
O=C(Nc1ccc(O)c(-c2nc3ccccc3s2)c1)C1=COCCO1	0	0	0	0	0	78.8
O=C(CSc1nc2c(c(=O)[nH]1)CCCC2)Nc1ccc(Cl)cc1F	0	0	0	0	0	0
COC(=O)C(C)Sc1snnc1-c1ccccc1 (stereo unspecified)	0	0	0	0	0	0
CCc1nnc(NC(=O)CSc2ccc(-c3nc4ccccc4[nH]3)cn2)s1	0	0	0	0	0	0
CC1(c2ccc(OC(F)F)cc2)NC(=O)N(CC(=O)Nc2cccnc2Cl)C1=O (stereo unspecified)	0	44	0	0	33	0
CCCCCCCCCCCCCCCC[N+](C)(C)CC	0	0	0	0	0	90
COCc1ccc(CN2CCCCC2C(=O)Nc2ccc(Oc3ccccc3)nc2)o1 (stereo unspecified)	0	0	0	0	0	47
CCC1=C(c2ccc(OC)cc2)CCC(C(=O)O)C1C (stereo unspecified)	0	0	0	0	0	0
Cc1onc(-c2ccccc2)c1C(=O)Nc1ccc(S(=O)(=O)NC(C)(C)C)cc1	0	0	0	0	0	0
CCOC(=O)N1CCN(C/C(Cl)=C/c2ccccc2)CC1	0	0	0	0	0	0
Cc1nn(C(C)C(=O)NCCCN2CCCCCC2)c(=O)c2c1sc1ccccc12 (stereo unspecified)	0	0	0	0	0	55
CCOC(=O)c1c(-c2ccccc2Cl)cn2ccccc12	0	0	0	100.0	0	0
CC(C)n1cc(CN2CCC(Oc3ccc(C(=O)N4CCCC4)cc3)CC2)cn1	0	0	0	0	0	0
O=C(NCC1CCN(Cc2ccc(Cl)cc2)CC1)C1CCCN(c2ncnc3c2nc2n3CCCCC2)C1 (stereo unspecified)	0	0	0	0	0	102.8
O=C(CNC(=O)c1ccccc1F)N/N=C/c1cn[nH]c1-c1ccccc1	0	0	0	0	0	41.4
COC(=O)c1ccc(CNC(=O)C2CCC(=O)N(CCCc3ccccc3)C2)cc1 (stereo unspecified)	0	0	0	0	0	0
COc1cc(/C=C2\SC(=S)N(C(Cc3ccccc3)C(=O)O)C2=O)ccc1O (stereo unspecified)	0	0	0	0	15.2	0
CN(C)C1=NC[C@H](Cc2ccccc2)N1CCCC1CCCCC1	0	0	0	0	0	31
COc1cccc(CN2CCN(C(c3ccccc3)c3ccccc3)CC2)c1O	0	0	0	0	0	91
OCCN1CCN(CC/C=C2/c3ccccc3Sc3ccc(C(F)(F)F)cc32)CC1	0	0	0	0	0	0
